The record followed here is PubChem BioAssay (NCATS).

Records with an inconclusive call do not appear. Values without a mark were called inactive. Calls of active or inactive are those of the source. The call rests on the fitted dose curve; in most records, active means well fitted curve in the direction sought with a large enough effect; inconclusive means small, poorly fitted or top-dose-only effect, or another doubt; inactive means no such curve, though single readings can be large; an effect the other way counts as inactive or inconclusive.

Assay [1] in a line: Quantitative High-Throughput drug screen in 47 multiple myeloma cell lines against the NCATS MIPE library collection: KMS26_JCRB cell viability assay (AID 1918975). Further: nearly all actives have a fitted effect of over 45% in size. In short, it runs like this: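 We plated 500 myeloma cells per well, pinned in MIPE 4.0 compounds, and incubated for 48 hours at 37C. ATP was then quantified with CellTiter-Glo, with DMSO and media-only wells defining 100% and 0%.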

Assay [2] is described as follows: Quantitative High-Throughput drug screen in 47 multiple myeloma cell lines against the NCATS MIPE library collection: MOLP8_DSMZ cell viability assay (AID 1918977). Further: nearly all actives have a fitted effect of over 45% in size. In short, it runs like this:
(§1)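 Inhibition of viability over 48 h was scored by ATP content (CellTiter-Glo) in 500-cell wells. Zero and full viability were defined by media-only and DMSO-only wells.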

The nature of assay [3]: Quantitative High-Throughput drug screen in 47 multiple myeloma cell lines against the NCATS MIPE library collection: NCIH929_DSMZ cell viability assay (AID 1918978). Further: nearly all actives have a fitted effect of over 35% in size. In short, it runs like this:
as §1

A short description of assay [4]: Quantitative High-Throughput drug screen in 47 multiple myeloma cell lines against the NCATS MIPE library collection: OCIMY1_PLB cell viability assay (AID 1918979). Further: nearly all actives have a fitted effect of over 35% in size. An outline of the steps: as §1
Assay [5] can be described thus: Quantitative High-Throughput drug screen in 47 multiple myeloma cell lines against the NCATS MIPE library collection: MM1S_ATCC cell viability assay (AID 1918980). Further: nearly all actives have a fitted effect of over 45% in size. In short, it runs like this:
as §1

Assay [6] in a line: Quantitative High-Throughput drug screen in 47 multiple myeloma cell lines against the NCATS MIPE library collection: MM1R_ATCC cell viability assay (AID 1918981). Further: nearly all actives have a fitted effect of over 35% in size. In short, it runs like this:
as §1

Assay [7] in a line: Quantitative High-Throughput drug screen in 47 multiple myeloma cell lines against the NCATS MIPE library collection: KMS28PE_JCRB cell viability assay (AID 1918983). Further: nearly all actives have a fitted effect of over 35% in size. An outline of the steps: as §1
Assay [8] can be described thus: Quantitative High-Throughput drug screen in 47 multiple myeloma cell lines against the NCATS MIPE library collection: OCIMY7_PLB cell viability assay (AID 1918987). Further: nearly all actives have a fitted effect of over 65% in size. An outline of the steps: as §1
Assay [9] is described as follows: Quantitative High-Throughput drug screen in 47 multiple myeloma cell lines against the NCATS MIPE library collection: OPM1_PLB cell viability assay (AID 1918989). Further: nearly all actives have a fitted effect of over 40% in size. In short, it runs like this: as §1
A short description of assay [10]: Quantitative High-Throughput drug screen in 47 multiple myeloma cell lines against the NCATS MIPE library collection: SKMM1_PLB cell viability assay (AID 1919863). Further: nearly all actives have a fitted effect of over 35% in size. The settings on record: SKMM1 myeloma viability, CellTiter-Glo ATP, 48 h; viability: active compounds read low. In short, it runs like this:
as §1

Assay [11] can be described thus: Quantitative High-Throughput drug screen in 47 multiple myeloma cell lines against the NCATS MIPE library collection: MMM1_PLB cell viability assay (AID 1918976). Further: nearly all actives have a fitted effect of over 35% in size. In short, it runs like this: as §1
Assay [12] in a line: Quantitative High-Throughput drug screen in 47 multiple myeloma cell lines against the NCATS MIPE library collection: L363_DSMZ cell viability assay (AID 1918984). Further: nearly all actives have a fitted effect of over 40% in size. An outline of the steps: as §1
Assay [13] is described as follows: Quantitative High-Throughput drug screen in 47 multiple myeloma cell lines against the NCATS MIPE library collection: OCIMY5_PLB cell viability assay (AID 1918988). Further: nearly all actives have a fitted effect of over 65% in size. In short, it runs like this: as §1
A short description of assay [14]: Quantitative High-Throughput drug screen in 47 multiple myeloma cell lines against the NCATS MIPE library collection: U266_ATCC cell viability assay (AID 1919864). Further: nearly all actives have a fitted effect of over 35% in size. In short, it runs like this:
as §1

A short description of assay [15]: Quantitative High-Throughput drug screen in 47 multiple myeloma cell lines against the NCATS MIPE library collection: UTMC2_PLB cell viability assay (AID 1919868). Further: nearly all actives have a fitted effect of over 55% in size. To be noted: CellTiter-Glo ATP luminescence, 48 h; viability (% of DMSO control): at 45.8 µM (top of the series). In short, it runs like this:
as §1

Assay [16] is described as follows: Quantitative High-Throughput drug screen in 47 multiple myeloma cell lines against the NCATS MIPE library collection: KMS34_JCRB cell viability assay (AID 1918985). Further: nearly all actives have a fitted effect of over 40% in size. In short, it runs like this:
as §1

Assay [17] in a line: Quantitative High-Throughput drug screen in 47 multiple myeloma cell lines against the NCATS MIPE library collection: XG6_PLB cell viability assay (AID 1919865). Further: nearly all actives have a fitted effect of over 40% in size. An outline of the steps: as §1
Assay [18] can be described thus: Quantitative High-Throughput drug screen in 47 multiple myeloma cell lines against the NCATS MIPE library collection: XG1_PLB cell viability assay (AID 1919866). Further: nearly all actives have a fitted effect of over 35% in size. In short, it runs like this: as §1
A short description of assay [19]: Quantitative High-Throughput drug screen in 47 multiple myeloma cell lines against the NCATS MIPE library collection: VP6_DJ cell viability assay (AID 1919867). Further: nearly all actives have a fitted effect of over 40% in size. An outline of the steps: as §1
Assay [20] is described as follows: Quantitative High-Throughput drug screen in 47 multiple myeloma cell lines against the NCATS MIPE library collection: LP1_DSMZ cell viability assay (AID 1918982). Further: nearly all actives have a fitted effect of over 35% in size. In short, it runs like this: as §1
Potency means the concentration at half of the fitted maximal effect.

For `CCOc1cc(C=C2C(=O)N(c3ccccc3)N=C2C)cc(Cl)c1OCC(=O)OC`, the Potency in [1] is 20.9 µM (active); in [3] it was 2.64 µM (active); in [5], 7.43 µM (active); in [6], 23.5 µM (active); in [7] it was 6.62 µM (active); in assay [8] it was 3.72 µM (active). Also, the Potency in [9] is 23.5 µM (active). Moreover, the Potency entry in assay [2] and in assay [4] was “inactive” in each case. Further, the viability in assay [10] is 106%.

With `CCOC(=O)N1CCC(=C2c3ccc(Cl)cc3CCc3cccnc32)CC1`, the Potency in assay [1] was 18.7 µM (active); in [11] it was 23.5 µM (active); in assay [3] it was 7.43 µM (active); in assay [5] it was 29.6 µM (active); in assay [13] it was 20.9 µM (active); in assay [10], 20.9 µM (active). Besides, in assay [14], the Potency was 33.2 µM (active). Further, the Potency entry in assay [12] and in assay [15] was “inactive” throughout.

Take `COc1c(Cl)cc2c([nH]c3cnccc32)c1NC(=O)c1cccnc1C`: the Potency is 13.2 µM (active) in [1]; 0.743 µM (active) in [3]; 14.8 µM (active) in [6]; 0.743 µM (active) in assay [12]; 3.32 µM (active) in [16]; 2.09 µM (active) in [8]. For the same compound, the Potency was 9.35 µM (active) in assay [13]; 2.96 µM (active) in assay [9]; 6.62 µM (active) in [10]; 0.166 µM (active) in assay [17]; 0.372 µM (active) in assay [18]. Moreover, the Potency result in assay [2] and in assay [4] was “inactive” throughout.

For `COc1cc(F)c(F)c(Nc2ccc(I)cc2F)c1NS(=O)(=O)C1(C[C@H](O)CO)CC1`, the Potency in assay [1] was 13.2 µM (active); in [11] it was 2.64 µM (active); in assay [3], 18.7 µM (active); in [5], 16.6 µM (active); in assay [6], 10.5 µM (active); in assay [7], 5.26 µM (active). Further, the Potency in assay [8] is 16.6 µM (active); in [9] it was 11.8 µM (active); in assay [14], 16.6 µM (active).

Regarding `Cc1c(CN2CCN(C(=O)C(C)C)CC2)sc2c(N3CCOCC3)nc(-c3cnc(N)nc3)nc12`, the Potency in [1] is 0.264 µM (active); in assay [11], 0.0526 µM (active); in [2], 0.0372 µM (active); in [3], 0.0166 µM (active); in assay [5], 0.132 µM (active); in assay [6], 0.0469 µM (active). The Potency in assay [7] was 0.0662 µM (active); in assay [12], 0.0209 µM (active); in assay [8] it was 1.66 µM (active); in assay [13] it was 0.0743 µM (active); in assay [9], 0.118 µM (active); in assay [10] it was 0.148 µM (active). The Potency in assay [14] is 0.372 µM (active); in [17], 0.132 µM (active); in [18], 0.0662 µM (active); in assay [19] it was 0.105 µM (active); in [15], 0.0526 µM (active).

As for `C[C@@H]1CN(Cc2ccc(F)cc2)[C@@H](C)CN1C(=O)c1cc2c(C(=O)C(=O)N(C)C)cn(C)c2cc1Cl`, the Potency is 18.7 µM (active) in [1]; 23.5 µM (active) in [11]; 10.5 µM (active) in [5]; 14.8 µM (active) in assay [8]; 29.6 µM (active) in assay [9]; 18.7 µM (active) in assay [18]. In [19], the Potency is 14.8 µM (active). Also, the Potency result in assay [4] is “inactive”.

Turning to `CCOc1cc(C(=O)Nc2ccc(Cl)c(-c3nc4ccccc4[nH]3)c2)cc(OCC)c1OCC`, the Potency entry in [1], in assay [2], in assay [7], in assay [16] and in [15] was “inactive” throughout. Further, the Potency in [11] is 20.9 µM (active); in [6] it was 13.2 µM (active); in [8], 0.418 µM (active).

`COc1ccc(-c2ccc3c(N4CCOCC4)nc(N4C[C@@H](C)O[C@@H](C)C4)nc3n2)cc1CO`: the Potency is 2.96 µM (active) in [1]; 0.105 µM (active) in assay [11]; 1.05 µM (active) in assay [2]; 0.187 µM (active) in assay [3]; 4.69 µM (active) in assay [4]; 0.469 µM (active) in assay [5]. In addition, the Potency was 0.833 µM (active) in assay [6]; 0.059 µM (active) in assay [20]; 0.187 µM (active) in assay [7]; 0.235 µM (active) in assay [12]; 1.48 µM (active) in [13]; 0.935 µM (active) in [9]. For the same compound, the Potency in assay [10] is 1.66 µM (active); in assay [14] it was 0.332 µM (active); in assay [17], 0.59 µM (active); in [18] it was 0.187 µM (active); in assay [19] it was 0.296 µM (active); in assay [15], 0.526 µM (active).

For the compound `CO[C@@H]1[C@H](N(C)C(=O)c2ccccc2)C[C@H]2O[C@]1(C)n1c3ccccc3c3c4c(c5c6ccccc6n2c5c31)C(=O)NC4`, the Potency in assay [1] is 3.72 µM (active); in assay [11] it was 2.64 µM (active); in [2], 1.32 µM (active); in [3] it was 0.935 µM (active); in assay [4], 5.26 µM (active); in assay [5], 4.69 µM (active). Besides, the Potency in [6] was 2.09 µM (active); in assay [7] it was 5.26 µM (active); in assay [12], 1.66 µM (active); in assay [8] it was 0.235 µM (active); in assay [13], 1.48 µM (active); in assay [9], 1.18 µM (active). Moreover, the Potency is 8.33 µM (active) in assay [10]; 3.72 µM (active) in assay [14]; 0.372 µM (active) in assay [17]; 0.935 µM (active) in assay [18]; 0.418 µM (active) in [19]; 0.935 µM (active) in assay [15].

As for `CCn1cc(C(=O)O)c(=O)c2cc(F)c(N3CCNC(C)C3)c(F)c21` (stereo unspecified), the Potency result in [1], in [2], in assay [3], in [4], in assay [6] and in assay [20] was “inactive” each time. In addition, the Potency result in [7], in assay [12], in assay [16], in assay [13], in [17] and in assay [18] was “inactive” each time. Further, the Potency entry in assay [19] is “inactive”. The Potency in [9] is 11.8 µM (active). Besides, the viability in assay [10] was 140%.

With `CCc1ccc(CCOc2ccc(CC3SC(=O)NC3=O)cc2)nc1` (stereo unspecified), the Potency entry in assay [1], in [2], in [3], in assay [4], in assay [6] and in assay [7] was “inactive” in each case. Further, the Potency result in [16], in [9] and in [14] was “inactive” throughout. Besides, in assay [11], the Potency is 8.33 µM (active).

Take `CN(C)c1ccc(C2Nc3ccc4ccccc4c3C3=C2C(=O)CC(C)(C)C3)cc1Br` (stereo unspecified): the Potency in [1] was 16.6 µM (active); in [11], 14.8 µM (active); in assay [7], 23.5 µM (active); in assay [8] it was 0.935 µM (active); in assay [13], 23.5 µM (active). In addition, the Potency result in [4], in assay [5], in [12] and in assay [14] was “inactive” in each case.

For `CC[C@H](Nc1ncnc2nc[nH]c12)c1nc2cccc(F)c2c(=O)n1-c1ccccc1`, the Potency in assay [1] is 13.2 µM (active); in [11], 18.7 µM (active); in assay [2], 23.5 µM (active); in assay [3], 8.33 µM (active); in assay [4] it was 16.6 µM (active); in assay [5] it was 0.118 µM (active). For the same compound, the Potency in assay [8] is 4.69 µM (active); in assay [13], 20.9 µM (active); in assay [9], 14.8 µM (active); in assay [10], 16.6 µM (active); in assay [17], 13.2 µM (active); in [15], 5.9 µM (active).
